# PubChem BioAssay
# Where “and” joins values, the source holds several entries; their conditions need not be identical. Equal values may be shown once. Records with an inconclusive call do not appear. Calls of active or inactive are those of the source.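 How the source made its calls, unless noted: active means normalized viability below 100% at a tested concentration; inactive means the rest.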
# Experiments:
# [1] = viability loss in pontine glioma line – cell-based, SU-DIPG-XXV, MIPE5.0, CellTiter-Glo, qHTS, dose response (AID 1347065; cut-off not given, nearly all actives have AC50 up to about 26 µM;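 further: cells exposed to compound for 48 hours before ATP readout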); conditions: CellTiter-Glo ATP luminescence
# [2] = JHH-DIPG-1 glioma cell viability, MIPE5.0 library, CellTiter-Glo luminescence, qHTS (AID 1347067; cut-off not given, nearly all actives have AC50 up to about 26 µM;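 further: cells exposed to compound for 48 hours before readout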); conditions: JHH-DIPG-1 glioma viability, CellTiter-Glo ATP luminescence
# [3] = growth inhibition of DIPG cells – cell-based, MIPE5.0 library, qHTS (AID 1347068; cut-off not given, nearly all actives have IC50 up to about 30 µM;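 on IC50: cells exposed to compound for 48 hours before viability readout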); conditions: SU-DIPG-XXV viability
# [4] = liver-stage malaria parasite load reduction – cell-based, known kinase inhibitor set, luminescence, hepatoma host viability (AID 624392; call rule not given here;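 further: infected cells incubated roughly two days before readout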); conditions: Plasmodium liver stage in hepatoma cells, luciferase luminescence, concentration not given here; liver cell % of control: measured here: host liver cell viability; parasite % of control: stronger effect = lower value
# [5] = growth inhibition of DIPG cells – cell-based, MIPE4.0 library, CellTiter-Glo luminescence, qHTS (AID 1347066; cut-off not given, nearly all actives have AC50 up to about 30 µM;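 further: cells exposed to compound for 48 hours before readout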); conditions: SU-DIPG-VI viability, CellTiter-Glo ATP luminescence
# [6] = viability loss with induced miR-34 in A549 – imaging, A549 dox-inducible miR-34, nuclei and caspase counts, primary screen (AID 1347080;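 active means compounds whose cell count with miR-34 switched on is under 0.7 times the count with it off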); conditions: A549 miR-34 inducible, Hoechst nuclei count, 48 h
# [7] = compounds altering HSF1 focus formation in cells – imaging, Selleck Cancer Library (AID 1347162; in the data active means plate-normalised HSF1 focus index below about 0.46); conditions: human cells, HSF1 nuclear foci imaging, at 10 µM; SSMD: measured here: HSF1 foci SSMD mean; cell count: measured here: cell number; plate-normalised HSF1 focus index: stronger effect = lower value
# [8] = MELAS cybrid and Rieske KO viability enhancers – cell-based, MELAS cybrids, Rieske KO mouse fibroblasts, CellTiter-Glo, primary screen (AID 1508586;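 active means mean z-score across replicates of 1.96 or higher in either the MELAS or the Rieske mutant cell line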;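 further: z relative to plate mean and SD of compound and empty wells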); conditions: low glucose
# [9] = drug combination growth inhibition, ovarian cancer – cell-based, oncology-focused library, rucaparib conditional, profiling panel (AID 1508598); conditions: patient-derived ovarian cancer cells, CellTiter-Glo viability, 144 h, stronger effect = lower value
smiles,measurement,setting,value
COc1ccc(CNC(=O)c2cc(-c3cncc(Cl)c3)cnc2-c2ccccn2)nc1OC,outcome,[1],inactive
same,outcome,[2],inactive
same,outcome,[3],inactive
c1ccc(-c2ccc(CNc3nc(-c4ccccn4)nnc3-c3ccccc3)cc2)cc1,AC50,[1],3.32 µM (active)
same,AC50,[2],10.5 µM (active)
same,IC50,[3],2.95 µM (active)
COC(=O)/C=C/C(=O)N(O)CCCCNCc1ccc(COC(=O)Nc2cccc3ccccc23)cc1,AC50,[1],20.9 µM (active)
same,AC50,[2],18.6 µM (active)
Clc1cc2c(NC3CCCC3)nnc(-c3ccncc3)c2cc1Cl,AC50,[1],23.5 µM (active)
same,outcome,[3],inactive
COc1cc(N2CCN(C)CC2)ccc1Nc1ncc2c(n1)N(C)c1ccccc1C(=O)N2,AC50,[1],20.9 µM (active)
same,outcome,[3],inactive
COC1CC(C(=O)c2ccc3c(N)ncc(-c4ccc(-c5cnn(C)c5)cc4)c3n2)C1 (stereo not drawn),outcome,[2],inactive
same,outcome,[3],inactive
CC(C)C(=O)Nc1ncc(-c2cc(C(F)F)nn2-c2c(Cl)cccc2Cl)s1,liver cell % of control,[4],78% and 87.1% and 89.1%
same,parasite % of control,[4],2.64% (inactive) and 20.3% (inactive) and 36.7% (inactive)
same,outcome,[5],inactive
CCC(=O)N[C@H]1CC[C@H](C(=O)N(C)c2ccc(-c3nc4ccccc4o3)cc2)C1,outcome,[5],inactive
same,outcome,[2],inactive
CC#CC(=O)N1CC[C@@H](n2c(=O)n(-c3ccc(Oc4ccccc4)cc3)c3c(N)ncnc32)C1,outcome,[3],inactive
Cc1csc(NC(=O)c2sc3nc4c(c(C(F)(F)F)c3c2N)CCC4)n1,outcome,[2],inactive
FC(F)(F)c1ccc(Nc2nc3ccc(Oc4ccnc(-c5ncc(C(F)(F)F)[nH]5)c4)cc3[nH]2)cc1,AC50,[5],20.9 µM (active)
COCCOc1ccc(N2CCN(CCn3ncc4c3nc(N)n3nc(-c5ccco5)nc43)CC2)cc1,outcome,[2],inactive
same,outcome,[3],inactive
S=C(NCc1ccc2c(c1)OCO2)N1CCN(c2ncnc3c2oc2ccccc23)CC1,liver cell % of control,[4],79.8% and 74.8% and 83.5%
same,parasite % of control,[4],3.34% (inactive) and 4.31% (inactive) and 22.8% (inactive)
same,AC50,[1],18.6 µM (active)
same,fold change,"[6]; stronger effect = lower value, cell number ratio, induced over uninduced",0.868 (inactive)
same,fold change,[6]; measured here: relative caspase fold change +Dox/-Dox,1.07
same,cell count,"[6]; measured here: total cells with miR-34 induction, stronger effect = lower value",3980
same,cell count,[6]; measured here: total cells without miR-34 induction,4580
same,SSMD,[7],2.08
same,cell count,[7],7510
same,plate-normalised HSF1 focus index,[7],1.08 (inactive)
same,z-score,"[8]; MELAS cybrid survival, CellTiter-Glo 48 h, stronger effect = higher value",-0.551 (inactive)
same,z-score,"[8]; Rieske KO mouse fibroblast survival, CellTiter-Glo 72 h",0.864
same,viability,"[9]; at 0.000305 µM, OCI-C5x cells, with rucaparib 10 µM, 100% = cells with rucaparib alone",112% (inactive)
same,viability,"[9]; at 0.000305 µM, OCI-C5x cells, without rucaparib",101% (inactive)
same,viability,"[9]; at 0.000305 µM, OCI-P5x cells, with rucaparib 20 µM, 100% = cells with rucaparib alone",89.7% (active)
same,viability,"[9]; at 0.000305 µM, OCI-P5x cells, without rucaparib",92.1% (active)
same,viability,"[9]; at 0.00122 µM, OCI-C5x cells, with rucaparib 10 µM, 100% = cells with rucaparib alone",117% (inactive)
same,viability,"[9]; at 0.00122 µM, OCI-C5x cells, without rucaparib",100% (inactive)
same,viability,"[9]; at 0.00122 µM, OCI-P5x cells, with rucaparib 20 µM, 100% = cells with rucaparib alone",96.6% (active)
same,viability,"[9]; at 0.00122 µM, OCI-P5x cells, without rucaparib",98.2% (active)
same,viability,"[9]; at 0.00488 µM, OCI-C5x cells, with rucaparib 10 µM, 100% = cells with rucaparib alone",109% (inactive)
same,viability,"[9]; at 0.00488 µM, OCI-C5x cells, without rucaparib",104% (inactive)
same,viability,"[9]; at 0.00488 µM, OCI-P5x cells, with rucaparib 20 µM, 100% = cells with rucaparib alone",97.2% (active)
same,viability,"[9]; at 0.00488 µM, OCI-P5x cells, without rucaparib",95.2% (active)
same,viability,"[9]; at 0.0195 µM, OCI-C5x cells, with rucaparib 10 µM, 100% = cells with rucaparib alone",105% (inactive)
same,viability,"[9]; at 0.0195 µM, OCI-C5x cells, without rucaparib",98.9% (active)
same,viability,"[9]; at 0.0195 µM, OCI-P5x cells, with rucaparib 20 µM, 100% = cells with rucaparib alone",109% (inactive)
same,viability,"[9]; at 0.0195 µM, OCI-P5x cells, without rucaparib",105% (inactive)
same,viability,"[9]; at 0.0781 µM, OCI-C5x cells, with rucaparib 10 µM, 100% = cells with rucaparib alone",115% (inactive)
same,viability,"[9]; at 0.0781 µM, OCI-C5x cells, without rucaparib",111% (inactive)
same,viability,"[9]; at 0.0781 µM, OCI-P5x cells, with rucaparib 20 µM, 100% = cells with rucaparib alone",110% (inactive)
same,viability,"[9]; at 0.0781 µM, OCI-P5x cells, without rucaparib",101% (inactive)
same,viability,"[9]; at 0.313 µM, OCI-C5x cells, with rucaparib 10 µM, 100% = cells with rucaparib alone",110% (inactive)
same,viability,"[9]; at 0.313 µM, OCI-C5x cells, without rucaparib",111% (inactive)
same,viability,"[9]; at 0.313 µM, OCI-P5x cells, with rucaparib 20 µM, 100% = cells with rucaparib alone",105% (inactive)
same,viability,"[9]; at 0.313 µM, OCI-P5x cells, without rucaparib",104% (inactive)
same,viability,"[9]; at 1.25 µM, OCI-C5x cells, with rucaparib 10 µM, 100% = cells with rucaparib alone",118% (inactive)
same,viability,"[9]; at 1.25 µM, OCI-C5x cells, without rucaparib",107% (inactive)
same,viability,"[9]; at 1.25 µM, OCI-P5x cells, with rucaparib 20 µM, 100% = cells with rucaparib alone",103% (inactive)
same,viability,"[9]; at 1.25 µM, OCI-P5x cells, without rucaparib",103% (inactive)
same,viability,"[9]; at 5 µM, OCI-C5x cells, with rucaparib 10 µM, 100% = cells with rucaparib alone",128% (inactive)
same,viability,"[9]; at 5 µM, OCI-C5x cells, without rucaparib",129% (inactive)
same,viability,"[9]; at 5 µM, OCI-P5x cells, with rucaparib 20 µM, 100% = cells with rucaparib alone",101% (inactive)
same,viability,"[9]; at 5 µM, OCI-P5x cells, without rucaparib",101% (inactive)
